This is part of a sample that, as a whole, favours compounds with a hit. Of some 83,000 tested, about 20% had one in any assay.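 The test compound was applied at a single concentration to cells in 96-well plates for 48 hours, and percent growth was recorded.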 A number with no mark means an inactive call. The source made the active and inactive calls. How the source made its calls: active means growth percent below 10; inactive means the rest.
Columns and labels:
Assay in all cases: NCI-60 one-dose screen, 48 h (100 = growth as untreated, 0 = no growth, -100 = all killed)
Details in all cases: 10 µM unless noted
[1] = test system: DU-145 prostate
[2] = test system: K-562 leukemia
[3] = test system: MALME-3M melanoma
[4] = test system: MDA-MB-231 breast
[5] = test system: RXF 393 renal
[6] = test system: SF-268 CNS
[7] = test system: SF-295 CNS
[8] = test system: SF-539 CNS
[9] = test system: UACC-257 melanoma
[10] = test system: M14 melanoma

| Compound | growth [1] | growth [2] | growth [3] | growth [4] | growth [5] | growth [6] | growth [7] | growth [8] | growth [9] | growth [10] |
| --- | --- | --- | --- | --- | --- | --- | --- | --- | --- | --- |
| Nc1nc(C(=O)N/N=C/c2ccc(N3CCOCC3)cc2)nn1-c1ccc(S(N)(=O)=O)cc1 | 105% | 94% | 107% | 115% | 108% | 99% | 104% | 105% | 107% | – |
| CN(C)Cc1ccc(C(=O)Nc2ccc3ncnc(Nc4ccc(Oc5cccc(F)c5)c(Cl)c4)c3c2)cc1 | 7.69% (active) | -39.3% (active) | -80.6% (active) | -73.9% (active) | -80.4% (active) | -31% (active) | -41.7% (active) | -90.1% (active) | -58.3% (active) | – |
| Cc1ccc(-c2nc(C(Cl)Cl)nc3cc(C)nn23)cc1 | -12.6% (active) | 11.2% | -12.2% (active) | 8.58% (active) | -66% (active) | 21.4% | 17.8% | 35.1% | 55.8% | – |
| O=C(Nc1ncc(Cc2ccccc2Cl)s1)c1cccs1 | 82.6% | 16.9% | 69.1% | 88.7% | 82.2% | 76.4% | 65.2% | 95.8% | 92.6% | – |
| COC(=O)C1=Nc2ccc(F)cc2/C1=C\c1sc(Nc2ccc(O)cc2)nc1O | 93.9% | 23.2% | 45.9% | 76.7% | 43.6% | 59.8% | 61% | 55.4% | 72.2% | – |
| CN1CCN(CCCOc2ccc3ncnc(Nc4ccc(Oc5cccc(F)c5)c(Cl)c4)c3c2)CC1 | 15.2% | -30% (active) | -72.4% (active) | -65.4% (active) | -55.7% (active) | 40.5% | -35% (active) | -75.1% (active) | -59.6% (active) | – |
| O=C(N=Nc1c(O)[nH]c2ccccc12)Nc1ccc(Cl)cc1 | 108% | 81.5% | 96.3% | 102% | 96.3% | 101% | 101% | 83.8% | 95.8% | – |
| Nc1c(C(=O)O)cc(Cl)cc1[N+](=O)[O-] | 108% | 95.2% | 105% | 91.3% | 88.9% | 98% | 109% | 99.7% | 96.8% | – |
| O=C(CCCCCCN1CC(=O)N2[C@@H](c3ccc(Cl)cc3)c3[nH]c4ccccc4c3C[C@H]2C1=O)NO | 73.4% | 29.7% | 37.2% | 50.9% | 72.7% | 91.2% | 80.6% | 63.5% | 79.7% | – |
| NC(CSC(c1ccccc1)(c1ccccc1)c1ccc2c(c1)OCO2)C(=O)O (stereo not given) | -26.3% (active) | 8.25% (active) | 47.6% | 19.8% | -5.81% (active) | 38.8% | -27.6% (active) | 13.4% | 32.6% | – |
| CC(C)(C)c1cc(C=Nc2cccc(C(F)(F)F)c2)c(O)c(C(C)(C)C)c1 | 107% | 70.2% | 108% | 98.3% | 94.3% | 90.1% | 97.4% | 101% | 78.7% | 100% |
| Brc1ccc(-c2cnc3nonc3n2)cc1 | 87.7% | 38.7% | 53.9% | 69.1% | 74.5% | 87.1% | 91.4% | 94.8% | 66.9% | 80.1% |
| CCOC(=O)n1cc(-c2nonc2-c2cn(C)c3ccccc23)c2ccccc21 | 57.2% | 11.2% | 41% | 46% | 63.5% | 54% | 27.8% | 21.9% | 68.9% | 21.5% |
| Cc1ccc(-c2csc(NC(=O)N3CCN(c4cc5c(cc4F)c(=O)c(C(=O)O)cn5C4CC4)CC3)n2)cc1 | 16.3% | 17.1% | -3.8% (active) | 17.5% | 26.6% | 24.3% | 4.88% (active) | 26.7% | -4.73% (active) | 20% |
| O=c1oc2c(cnc3ccccc32)cc1-c1cccs1 | 113% | 94.1% | 103% | 107% | 112% | 100% | 105% | 105% | 108% | 104% |
| CC1(C)C2CC=C(/C=N/NC(=O)C3CCC(=O)N3)C1C2 (stereo not given) | 113% | 99.4% | 105% | 122% | 121% | 101% | 97.4% | 100% | 102% | 107% |
| COc1ccc(C2=NN(C(C)=O)C(c3ccc(Oc4ccnc5cc(Cl)ccc45)c(OC)c3)C2)cc1 (stereo not given) | 59.8% | 68.6% | 52.8% | 41.9% | 23% | 76% | 49.5% | 2.73% (active) | 70.5% | 71.8% |
| COc1cccc(/C=C/C(=O)c2cc3c(N)c(C(=O)Nc4cccc(Cl)c4C)sc3nc2C)c1 | 4.37% (active) | 11% | 14.7% | -26.5% (active) | -71% (active) | 10.1% | 5.12% (active) | -36% (active) | 57.4% | -28.4% (active) |
| O=C(OC[C@@H]1CO1)c1cccc2c(=O)c3ccccc3[nH]c12 | -20.8% (active) | 4.46% (active) | -89.9% (active) | -28.1% (active) | -56.9% (active) | -31.3% (active) | -8.88% (active) | -38.6% (active) | -30.8% (active) | -65.8% (active) |
| CCN(CC)c1ccc(N2C(=O)/C(=C/c3cccs3)SC2=S)cc1 | 100% | 94% | 84.2% | 91.3% | 98.3% | 92.1% | 99.6% | 94.3% | 80.6% | 95.4% |
| O=C(N/N=C/c1ccc(Cl)cc1Cl)c1ccc2nc(-c3ccc(Cl)cc3)[nH]c2c1 | 30.5% | 8.67% (active) | -58.7% (active) | 9.48% (active) | 18.9% | 38% | -49.3% (active) | 37.1% | 31.7% | 19.7% |
| O=C(/C=C/c1ccccc1)Nc1ncc(Cc2ccccc2)s1 | 16% | 10.5% | 44.3% | 33.4% | 10.9% | 39.4% | -10.7% (active) | -22.2% (active) | 48.3% | 5.78% (active) |
| Cn1cc(/C=C2/C(=O)Nc3ccccc32)c2ccccc21 | 99.1% | 96.7% | 94.5% | 109% | 96.7% | 84.5% | 108% | 80% | 95.9% | 92.3% |
| O=C(O)C1CN(c2cccc(Cl)c2)N(c2cccc(Cl)c2)C1=O (stereo not given) | 96.2% | 101% | 70.8% | 85.1% | 94.9% | 81.7% | 95.6% | 100% | 99.3% | 87.8% |
| O=C(Nc1ccc(F)cc1)Nc1ccccc1CNc1nc(Nc2ccc(OCCN3CCCC3)cc2)ncc1Cl | 47% | 2.99% (active) | -29.3% (active) | -30.9% (active) | -50% (active) | 56.5% | 82.3% | -74.7% (active) | 5.96% (active) | -39.2% (active) |
| CCCCCCCCn1ccc2cc(NC(=O)Cn3cc(CN4CCCCCC4)nn3)ccc21 | 30.7% | -62.2% (active) | -88.6% (active) | -26% (active) | 29.2% | 15.5% | -71.3% (active) | -73.9% (active) | -49.2% (active) | -68.3% (active) |
| CC/C(Cc1ccccc1)=C(\c1ccc(OCCN2CCCCCC2)cc1)c1ccc(OC(=O)NCc2ccccc2)cc1 | 83.2% | -11.8% (active) | 61.3% | 74.4% | 77.4% | 77.3% | 107% | 79.7% | 77.6% | 56.3% |
